The campaign covered roughly 310,000 compounds. About 14,000 (4.5%) showed an effect of 50% or more. The effect is printed as a negative number. Many of the other results were omitted from the sample, so strong results are more common in it than they were.
Each compound was assayed against human ether-à-go-go-related gene (hERG) potassium channel (human, UniProt Q12809) (assay: primary screen, population patch clamp on CHO cells stably expressing hERG; higher = less effect of the substance).
Chain of human ether-à-go-go-related gene (hERG) potassium channel (Q12809 whole entry, looked up): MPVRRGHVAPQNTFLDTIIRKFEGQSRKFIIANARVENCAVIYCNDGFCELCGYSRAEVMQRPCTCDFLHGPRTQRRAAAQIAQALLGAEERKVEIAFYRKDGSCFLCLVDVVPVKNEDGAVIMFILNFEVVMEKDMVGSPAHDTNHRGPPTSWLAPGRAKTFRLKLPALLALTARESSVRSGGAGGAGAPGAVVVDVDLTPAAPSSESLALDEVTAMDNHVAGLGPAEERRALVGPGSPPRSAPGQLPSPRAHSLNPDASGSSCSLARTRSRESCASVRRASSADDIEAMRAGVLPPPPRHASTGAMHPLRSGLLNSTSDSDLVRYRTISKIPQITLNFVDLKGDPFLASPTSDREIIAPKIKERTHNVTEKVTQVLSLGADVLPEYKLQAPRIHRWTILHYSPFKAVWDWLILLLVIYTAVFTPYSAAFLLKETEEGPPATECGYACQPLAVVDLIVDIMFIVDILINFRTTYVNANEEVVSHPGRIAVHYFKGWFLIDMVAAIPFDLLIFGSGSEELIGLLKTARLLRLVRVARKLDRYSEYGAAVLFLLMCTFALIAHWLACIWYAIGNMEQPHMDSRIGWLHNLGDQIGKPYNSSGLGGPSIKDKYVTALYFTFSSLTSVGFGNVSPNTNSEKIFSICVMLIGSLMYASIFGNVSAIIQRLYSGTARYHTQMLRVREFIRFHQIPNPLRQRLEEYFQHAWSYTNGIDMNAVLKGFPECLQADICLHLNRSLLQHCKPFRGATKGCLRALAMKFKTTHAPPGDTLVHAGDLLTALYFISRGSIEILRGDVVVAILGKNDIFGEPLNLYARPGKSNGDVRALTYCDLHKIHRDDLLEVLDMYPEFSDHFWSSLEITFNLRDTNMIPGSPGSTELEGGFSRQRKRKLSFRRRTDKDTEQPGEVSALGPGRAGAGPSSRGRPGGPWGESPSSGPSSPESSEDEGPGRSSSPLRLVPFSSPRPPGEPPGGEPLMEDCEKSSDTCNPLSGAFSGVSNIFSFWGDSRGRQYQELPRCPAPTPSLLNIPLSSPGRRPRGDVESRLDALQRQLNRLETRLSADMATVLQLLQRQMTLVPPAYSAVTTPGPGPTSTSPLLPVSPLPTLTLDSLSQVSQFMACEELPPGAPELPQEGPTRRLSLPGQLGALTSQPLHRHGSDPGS
In the case of CC(=O)NC12CC3CC(C)(C1)CC(NC(C)=O)(C3)C2, the “hERG current change (%, negative = inhibition) at 10uM” value is reported as -11.4%. With O=S(=O)([O-])CCC[N+]1(CC#Cc2ccccc2)CCCCC1 the “hERG current change (%, negative = inhibition) at 10uM” value was 33.8%. In the case of COc1cc(OC)c(CN2CCCCCCC2)cc1Br, the “hERG current change (%, negative = inhibition) at 10uM” value is reported as -22.4%. In the case of CCCn1c(C)cc(C(=O)Cn2nnc3ccccc3c2=O)c1C, the “hERG current change (%, negative = inhibition) at 10uM” value is reported as -34.7%. For CCOC(=O)c1nnn(-c2nonc2N)c1COc1c(C=O)cccc1OC, the “hERG current change (%, negative = inhibition) at 10uM” value was -6.2%. For COc1ccc(OC)c(NC(=O)CSc2ccc3nnc(-c4cccnc4)n3n2)c1, the “hERG current change (%, negative = inhibition) at 10uM” value was -61.1%. In the case of COc1cc(C)c(S(=O)(=O)Nc2ccccc2F)cc1C, the “hERG current change (%, negative = inhibition) at 10uM” value is reported as 6.11%. CC(=O)Nc1ccc(NC(=O)CSc2ccc(-c3cccnc3)nn2)cc1 was tested, and the “hERG current change (%, negative = inhibition) at 10uM” value was 24.7%. With COc1ccc(NC(=S)N2CCN(Cc3ccccc3)CC2)c(OC)c1 the “hERG current change (%, negative = inhibition) at 10uM” value was -5.79%. For COc1cccc(NC(=O)N(CCCN2CCOCC2)C(C)c2cc3ccccc3o2)c1 (stereo not shown), the “hERG current change (%, negative = inhibition) at 10uM” value was -62.5%. With Nc1nonc1-n1nnc(C(=O)N/N=C/c2ccccc2)c1CSc1ccc(Cl)cc1 the “hERG current change (%, negative = inhibition) at 10uM” value was -23.6%. For O=C(Nc1cccc(Br)c1)c1ccc(CN2CCc3ccccc3C2)cc1, the “hERG current change (%, negative = inhibition) at 10uM” value was -1.55%. CCc1nnc(NC(=O)CCN2C(=O)/C(=C/c3cc(OC)c(OC)c(OC)c3)SC2=S)s1 was tested, and the “hERG current change (%, negative = inhibition) at 10uM” value was 8.4%. In the case of CC1CC(Nc2ccccc2)=CC(=O)O1 (stereo not shown), the “hERG current change (%, negative = inhibition) at 10uM” value is reported as 24.7%. CCNC(=O)c1ccccc1NC(=O)c1cccc(S(=O)(=O)N2CCOCC2)c1 was tested, and the “hERG current change (%, negative = inhibition) at 10uM” value was -71.5%. O=C(Nc1ccc(-c2nc3ccc(NC(=O)c4cccs4)cc3[nH]2)cc1)c1cccs1 was tested, and the “hERG current change (%, negative = inhibition) at 10uM” value was 18.1%. In the case of Cc1cc(C)c2sc(NC(=O)C3=COCCO3)nc2c1, the “hERG current change (%, negative = inhibition) at 10uM” value is reported as -11.6%. In the case of Cc1[nH]c2ccccc2c1/C=N/NC(=O)CNC(=O)c1ccccc1, the “hERG current change (%, negative = inhibition) at 10uM” value is reported as -9.38%. In the case of CCCCCC(=O)Nc1ccc(-c2csc(C)n2)cc1, the “hERG current change (%, negative = inhibition) at 10uM” value is reported as 18.7%. CCCN1C(=O)c2cc(C(=O)Nc3ccccc3CC)ccc2C1O (stereo not shown) was tested, and the “hERG current change (%, negative = inhibition) at 10uM” value was 2.3%. With CC(Oc1cccc(Cl)c1)C(=O)Nc1ccc(S(=O)(=O)NC2=NCCCCC2)cc1 (stereo not shown) the “hERG current change (%, negative = inhibition) at 10uM” value was -22.5%. With Cc1cccc(C(=S)N2CCOCC2)n1 the “hERG current change (%, negative = inhibition) at 10uM” value was 5.42%. In the case of O=C(N/N=C/C=C/c1ccccc1)c1cnccn1, the “hERG current change (%, negative = inhibition) at 10uM” value is reported as 6.57%. For [Cl-].[NH3+]CCCn1c(C(=O)c2ccc(Cl)cc2)c2ccc([N+](=O)[O-])cc2[n+]1[O-], the “hERG current change (%, negative = inhibition) at 10uM” value was -63.8%. With CN(CCC#N)CC(=O)Nc1ccc(S(N)(=O)=O)cc1 the “hERG current change (%, negative = inhibition) at 10uM” value was 13.3%. With COc1ccc(CN2C[C@H](C)[C@@H](CC(=O)NCc3ccccc3)C2=O)cc1 the “hERG current change (%, negative = inhibition) at 10uM” value was -10.7%. In the case of Cl.N=c1n(CCO)c2ccccc2n1CCN1CCCCC1, the “hERG current change (%, negative = inhibition) at 10uM” value is reported as 6.77%. With CC(C)(C)C(=O)Nc1ccc(NC(=O)C(C)(C)C)cc1 the “hERG current change (%, negative = inhibition) at 10uM” value was -6.63%. With COc1ccc(OC)c(/C=C/C(=O)N(C)CC(=O)Nc2ccc(N3CCOCC3)cc2)c1 the “hERG current change (%, negative = inhibition) at 10uM” value was -8.78%. In the case of CCc1ccc2nc3nc(C)cc(C)c3c(N)c2c1, the “hERG current change (%, negative = inhibition) at 10uM” value is reported as 1.12%. CCN(CC(=O)Nc1ccc(OC)cc1)C(=O)c1cc2c(s1)CCCCC2 was tested, and the “hERG current change (%, negative = inhibition) at 10uM” value was 16.3%. O=C(NC(=S)NC1CCS(=O)(=O)C1)c1ccccc1 (stereo not shown) was tested, and the “hERG current change (%, negative = inhibition) at 10uM” value was 14.6%. For CCCCOC(=O)Cn1c(=O)oc2ccc(C)cc21, the “hERG current change (%, negative = inhibition) at 10uM” value was 5.97%. In the case of [O-][Cl+3]([O-])([O-])[O-].c1ccc(C[n+]2ccccc2)cc1, the “hERG current change (%, negative = inhibition) at 10uM” value is reported as -3.58%. For CCn1cc(C(=O)NCc2ccc(OC)cc2)c(=O)c2ccc(C)nc21, the “hERG current change (%, negative = inhibition) at 10uM” value was 22.1%. CCN(CC)CCSc1nnc2c3ccccc3n(CCc3ccccc3)c2n1 was tested, and the “hERG current change (%, negative = inhibition) at 10uM” value was -75.3%. With CC(NC(=S)NCCc1ccccc1)C(c1cccs1)N1CCN(C)CC1 (stereo not shown) the “hERG current change (%, negative = inhibition) at 10uM” value was -35.7%. For O=C(C1=C[C@@H](c2ccc(Br)cc2)C[C@@H](OCCCCO)O1)N1CCN(Cc2ccc3c(c2)OCO3)CC1, the “hERG current change (%, negative = inhibition) at 10uM” value was -55.3%. In the case of O=[N+]([O-])c1ccc(N2CCOCC2)cn1, the “hERG current change (%, negative = inhibition) at 10uM” value is reported as 15.4%. In the case of Cl.O=C(NCCOC(=O)c1ccc(C(=O)OCCNC(=O)c2cccnc2)s1)c1cccnc1, the “hERG current change (%, negative = inhibition) at 10uM” value is reported as 7.73%. For Cc1cc(C)c(NC(=S)N(CCc2ccncc2)C(C)C)c(C)c1, the “hERG current change (%, negative = inhibition) at 10uM” value was -8.82%. For COc1ccc(CN(C(=O)c2ccc(CN3CCOCC3)o2)C(C(=O)NCC2CCCO2)c2ccc(F)cc2)cc1 (stereo not shown), the “hERG current change (%, negative = inhibition) at 10uM” value was -4.38%. With CC1CC(C)CN(S(=O)(=O)c2ccc(Oc3ccc([N+](=O)[O-])cc3)cc2)C1 (stereo not shown) the “hERG current change (%, negative = inhibition) at 10uM” value was -9.72%. For CCOC(=O)C1=C(C)NC(C)=C(C(=O)OCC)C1c1cn(-c2ccccc2)nc1-c1ccco1, the “hERG current change (%, negative = inhibition) at 10uM” value was -1.05%. O=C(CSc1nnc(-c2cccs2)n1-c1ccccc1)NCC1CCCO1 (stereo not shown) was tested, and the “hERG current change (%, negative = inhibition) at 10uM” value was -74.1%. For CSc1ccc(COC(=O)CCS(=O)(=O)c2ccc(C)cc2)cc1, the “hERG current change (%, negative = inhibition) at 10uM” value was -9.83%. For CCCCNC(=O)c1cc2c(-c3ccc(Cl)cc3)nn(C)c2s1, the “hERG current change (%, negative = inhibition) at 10uM” value was -7.09%. With NC(=O)c1cn(C2CCCCC2)c2ccccc2c1=O the “hERG current change (%, negative = inhibition) at 10uM” value was -65.2%. CC(C)Cn1c(SCC(=O)c2ccc(Cl)s2)nnc1-c1ccco1 was tested, and the “hERG current change (%, negative = inhibition) at 10uM” value was -76.7%. For COc1ccc(NC(=O)c2cccc(N3C(=O)C4C5C=CC(C5)C4C3=O)c2)cc1Cl (stereo not shown), the “hERG current change (%, negative = inhibition) at 10uM” value was 2.2%. With O=C(c1ccc(Cl)c(S(=O)(=O)N2CCCC2)c1)N1CCN(c2ncccn2)CC1 the “hERG current change (%, negative = inhibition) at 10uM” value was -4.2%. With CCc1cccc(NC(=O)CCc2c(C)nn(-c3ccc(N4CCOCC4)nn3)c2C)c1 the “hERG current change (%, negative = inhibition) at 10uM” value was -51.4%. In the case of O=C1c2ccccc2S(=O)(=O)c2cc(C(=O)N3CCN(c4ccc(Cl)cn4)CC3)ccc21, the “hERG current change (%, negative = inhibition) at 10uM” value is reported as -33.1%. With COc1cccc(-c2onc3ccc(C(=O)/C=C/N(C)C)cc23)c1 the “hERG current change (%, negative = inhibition) at 10uM” value was -31.4%. O=C(NNC(=O)C1CC=CCC1C(=O)O)c1ccc(Cl)cc1 (stereo not shown) was tested, and the “hERG current change (%, negative = inhibition) at 10uM” value was 20.6%.
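Further: peak tail current of the secondary pulse compared with the same well before compound.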
